Several values for one entry are separate records, joined by “and”; a condition that tells them apart may be missing. Equal values may be shown once. A number with no mark means an inactive call. Inconclusive results are not listed. Where a call stands in place of a potency, no number is given. Activity calls are given as the source filed them. Unless noted, the call rests on the fitted dose curve; in most records, active means well fitted curve in the direction sought with a large enough effect in the repeat runs; inconclusive means weak or mixed curves; inactive means no such curve, though single readings can be large; an effect the other way counts as inactive or inconclusive.
Key:
[1] = qHTS assay to identify small molecule antagonists of the estrogen related receptor (ERR) signaling pathway from Tox21 library - cell viability counter screen (AID 1224834); conditions: ERR reporter cells viability, CellTiter-Fluor, 17.5 h; series mostly up to 92.4 µM; further: nearly all actives have a fitted effect of over 30% in size
How it was run: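 Cytotoxicity of test substances is gauged in the same ERR cells used for the antagonist screen, after 17.5 h of compound treatment at 37 C, by CellTiter-Fluor fluorescence measured after 30 min.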

[2] = qHTS assay to identify small molecule agonists of the constitutive androstane receptor (CAR) signaling pathway - cell viability counter screen (AID 1224836); conditions: HepG2-CYP2B6-hCAR viability, CellTiter-Fluor, 23 h, PK11195 added to every well; series mostly up to 92.4 µM; further: nearly all actives have a fitted effect of over 45% in size
How it was run: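 Multiplexed viability check: HepG2-CYP2B6-hCAR cells, 15-point compound dosing, 0.75 uM PK11195 final, 23 h at 37 C, CellTiter-Fluor fluorescence.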

[3] = qHTS assay to identify small molecule antagonists of the constitutive androstane receptor (CAR) signaling pathway - cell viability counter screen (AID 1224837); conditions: HepG2-CYP2B6-hCAR viability, CellTiter-Fluor, 23 h, co-treated with 50 nM CITCO; series mostly up to 92.4 µM; further: nearly all actives have a fitted effect of over 45% in size
How it was run: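 Multiplexed cytotoxicity read-out for the CAR antagonist screen: double-stable HepG2-CYP2B6-hCAR cells co-treated with 50 nM CITCO (final) and compound over 15 concentrations, incubated 23 hr, then assessed by CellTiter-Fluor fluorescence.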

[4] = target: Nuclear receptor subfamily 1 group I member 3 (Homo sapiens) (UniProt Q14994); test: qHTS assay to identify small molecule antagonists of the constitutive androstane receptor (CAR) signaling pathway (AID 1224838); conditions: HepG2-CYP2B6-hCAR luciferase, CITCO-stimulated, 24 h; series mostly up to 92.4 µM; further: nearly all actives have a fitted effect of over 40% in size
How it was run: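 Compounds were titrated across 15 concentrations onto HepG2 cells double-stably expressing hCAR and a CYP2B6-2.2kb reporter, together with 50 nM CITCO (final). After 24 h at 37 C, luciferase activity was measured by luminescence.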

[5] = target: Nuclear receptor subfamily 1 group I member 3 (Homo sapiens) (UniProt Q14994); test: qHTS assay to identify small molecule agonists of the constitutive androstane receptor (CAR) signaling pathway (AID 1224839); conditions: HepG2 hCAR CYP2B6-luciferase, agonist mode, 24 h; series mostly up to 92.4 µM; further: nearly all actives have a fitted effect of over 15% in size; further: potency means the concentration at half of the fitted maximal effect;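 on activation: HepG2 cells stably carrying human CAR and a CYP2B6 luciferase reporter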
How it was run: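 Using human hepatoma HepG2 cells engineered with hCAR and a CYP2B6-2.2kb reporter, 15-concentration compound series were incubated 24 h alongside PK11195 at 0.75 uM final, with luminescence quantified afterwards.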

[6] = qHTS assay to identify small molecule antagonists of the estrogen related receptor signaling pathway with the pleiotropic PPARgamma coactivator (PGC) from Tox21 10K library - cell viability counter screen (AID 1224840; active means well fitted cell-killing curve with a large enough effect in the repeat runs, not every such curve was filed as active; further: nearly all actives have a fitted effect of over 40% in size); conditions: PGC/ERR reporter cells viability, CellTiter-Fluor, 17.5 h; series mostly up to 92.4 µM
How it was run: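 Step one, plate 2,000 PGC/ERR cells per well; step two, incubate 6 h at 37 C/5% CO2; step three, pin-transfer compounds; step four, incubate 17.5 h; step five, add CellTiter-Fluor and read fluorescence after 30 min.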

[7] = qHTS assay to identify small molecule antagonists of the estrogen related receptor signaling pathway with the pleiotropic PPARgamma coactivator (PGC) from Tox21 10K library (AID 1224841; call rule not given here; further: actives are mostly falling curves and most rising ones were filed inactive; nearly all actives have a fitted effect of over 50% in size); conditions: PGC/ERR reporter cell line, ONE-Glo luciferase, 18 h; series mostly up to 92.4 µM
How it was run: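 Antagonism in this quantitative HTS is taken from loss of luciferase signal in PGC/ERR cells. Cells (2,000/well) are treated with compounds in DMSO after a 6 h settling period and read by One-Glo luminescence after 18 h.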

[8] = qHTS assay to identify small molecule agonists of the estrogen related receptor signaling pathway with the pleiotropic PPARgamma coactivator (PGC) from Tox21 10K library (AID 1224842); conditions: PGC/ERR reporter cell line, luciferase ONE-Glo, 18 h; series mostly up to 92.4 µM; further: nearly all actives have a fitted effect of over 15% in size
How it was run: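 Luminescence from One-Glo (30 min, room temperature) measured after PGC/ERR cells had 18 h at 37 C with pinned compound (23 nL in DMSO). Cells had been seeded at 2,000 per well and pre-incubated 6 h.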

[9] = target: Thyrotropin receptor (Homo sapiens) (UniProt P16473); test: qHTS assay to identify small molecule agonists of the thyroid stimulating hormone receptor (TSHR) signaling pathway (AID 1224843; calls by dose curve; further: nearly all actives have a fitted effect of over 45% in size); conditions: TSHR-HEK293 cells, cAMP HTRF, agonist mode, 30 min; series mostly up to 42.5 µM
How it was run: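 HEK293 cells stably bearing the thyrotropin receptor were plated at 800 cells/well and challenged with compound (30 min, RT). Accumulated cAMP was quantified via cAMP-d2 competing for cryptate-tagged antibody.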

[10] = qHTS assay to identify small molecule agonists of the hypoxia (HIF-1) signaling pathway - cell viability counter screen (AID 1224844; calls by dose curve; further: nearly all actives have a fitted effect of over 50% in size); conditions: HRE-bla ME-180 viability, CellTiter-Glo luminescence, 17 h; series mostly up to 76.8 µM
How it was run: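 Tox21 10K compounds were added to HRE-bla ME-180 cells (0.5% dialyzed FBS) and incubated 17 hrs at 37C; ATP-based CellTiter-Glo luminescence then reported cell viability in the same wells.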

[11] = qHTS assay to identify small molecule agonists of H2AX (AID 1224845; active means well fitted activation curve with a large enough effect in the signal ratio in the repeat runs, not every such curve was filed as active; the % refers to the signal ratio); conditions: CHO-K1 phospho-H2AX Ser139 HTRF, 3 h; series mostly up to 70.9 µM
How it was run: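 Phospho-H2AX Ser139 measured by HTRF (ex 320 nm; em 665 and 620 nm) after 24 hr antibody incubation. Compounds, 15 concentrations, 0.76% DMSO, were applied to CHO-K1 cells for 3hr at 37C before lysis.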

[12] = qHTS assay to identify small molecule agonists of the hypoxia (HIF-1) signaling pathway (AID 1224846; active means well fitted activation curve with a large enough effect in the signal ratio in the repeat runs, not every such curve was filed as active; the % refers to the signal ratio); conditions: HRE-bla ME-180 cells, beta-lactamase ratio, 17 h; series mostly up to 76.8 µM
How it was run: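 Steps: seed ME-180 HRE-bla cells (2,000/well, 0.5% dialyzed FBS); incubate 5 hrs at 37C; pin-transfer compounds or DMSO; incubate 17 hrs; add LiveBLAzer B/G substrate CCF4-AM; measure reporter activation by FRET.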

[13] = qHTS assay to identify small molecule agonists of H2AX - cell viability counter screen (AID 1224847; calls by dose curve;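 further: wild-type CHO-K1 cells; top concentration of the series differs between compounds; nearly all actives have a fitted effect of over 30% in size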); conditions: CHO-K1 viability, CellTiter-Glo luminescence, 3 h; series mostly up to 70.9 µM
How it was run: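 After overnight plating of 1000 CHO-K1 cells per well, a 15-concentration compound series was applied for 3 hr at 37C. Luminescence from CellTiter-Glo, read following 30 min at room temperature, reflected cell viability.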

[14] = qHTS assay to identify small molecule antagonists of the estrogen related receptor (ERR) signaling pathway from Tox21 library (AID 1224848); conditions: ERR reporter cell line, luciferase antagonist mode, 18 h; series mostly up to 92.4 µM; further: nearly all actives have a fitted effect of over 50% in size
How it was run: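 Reading was by luminescence 30 min after ONE-Glo addition. Before that, ERR cells at 2,000 per well had rested 6 h at 37 C/5% CO2 and then received pin-tooled compounds in DMSO for 18 h at 37 C.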

[15] = qHTS RealTime-Glo MT Cell Viability Assay in HepG2 cells - 24 hour (AID 1224867); conditions: RealTime-Glo luminescence; series mostly up to 76.8 µM; further: nearly all actives have a fitted effect of over 50% in size
How it was run: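 Cell number in HepG2 cultures estimated from NanoLuc luminescence generated by metabolic reduction of a prosubstrate by living cells. The homogeneous, nonlytic format allowed repeated reads at 0, 8, 16, 24, 32 and 40 h of compound exposure.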

[16] = qHTS RealTime-Glo MT Cell Viability Assay in HEK293 cells - 32 hour (AID 1224868); conditions: RealTime-Glo luminescence; series mostly up to 76.8 µM; further: nearly all actives have a fitted effect of over 50% in size; further: potency means the concentration at half of the fitted maximal effect
How it was run: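 Homogeneous bioluminescent viability format in HEK293 cells (600 cells/well). Following 5 h at 37 C/5% CO2, 23 nL compound was pintooled; the signal was measured repeatedly during 40 h incubation.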

[17] = A CellTox Green Cytotoxicity Assay to monitor cytotoxicity in HEK293 cells - 0 hour (AID 1224869); conditions: CellTox Green fluorescence; series mostly up to 76.8 µM; further: nearly all actives have a fitted effect of over 50% in size
How it was run: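 Cytotoxicity was tracked continuously in HEK293 cells by a DNA-binding dye excluded from viable cells. Compounds were transferred in DMSO 5 h after seeding; fluorescence was recorded at intervals up to 40 h.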

[18] = qHTS assay to identify small molecule agonists of the estrogen related receptor (ERR) signaling pathway from Tox21 library (AID 1224849; calls by dose curve; further: nearly all actives have a fitted effect of over 15% in size); conditions: ERR reporter cell line, ONE-Glo luciferase, 18 h; at 92.4 µM (top of the series) unless noted
How it was run: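 Agonist signal is luciferase luminescence from an ERR reporter cell line treated 18 h at 37 C with DMSO-dissolved compounds, read 30 min after ONE-Glo addition at room temperature.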

Sequence of Thyrotropin receptor (Homo sapiens) (P16473 whole entry, looked up): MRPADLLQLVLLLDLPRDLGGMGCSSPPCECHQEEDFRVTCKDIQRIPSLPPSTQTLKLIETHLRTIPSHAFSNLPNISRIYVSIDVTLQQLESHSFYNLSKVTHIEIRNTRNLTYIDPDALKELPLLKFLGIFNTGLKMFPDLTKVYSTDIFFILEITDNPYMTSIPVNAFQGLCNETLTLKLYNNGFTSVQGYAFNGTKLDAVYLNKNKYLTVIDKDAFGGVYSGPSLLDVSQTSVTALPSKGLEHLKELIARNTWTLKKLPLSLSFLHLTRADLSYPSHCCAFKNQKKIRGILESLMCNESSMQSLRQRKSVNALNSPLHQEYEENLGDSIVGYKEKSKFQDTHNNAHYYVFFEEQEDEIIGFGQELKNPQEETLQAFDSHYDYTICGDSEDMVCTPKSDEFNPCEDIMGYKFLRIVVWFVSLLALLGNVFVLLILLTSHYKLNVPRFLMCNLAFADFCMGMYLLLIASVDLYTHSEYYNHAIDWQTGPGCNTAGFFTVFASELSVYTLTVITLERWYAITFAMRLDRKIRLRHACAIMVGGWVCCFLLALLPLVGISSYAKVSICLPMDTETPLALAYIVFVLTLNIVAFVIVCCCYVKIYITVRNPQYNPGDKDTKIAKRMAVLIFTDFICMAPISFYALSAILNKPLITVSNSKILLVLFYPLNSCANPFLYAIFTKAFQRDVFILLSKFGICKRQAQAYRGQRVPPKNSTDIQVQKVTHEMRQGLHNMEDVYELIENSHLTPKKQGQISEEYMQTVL
Sequence of Nuclear receptor subfamily 1 group I member 3 (Homo sapiens) (Q14994 whole entry, looked up): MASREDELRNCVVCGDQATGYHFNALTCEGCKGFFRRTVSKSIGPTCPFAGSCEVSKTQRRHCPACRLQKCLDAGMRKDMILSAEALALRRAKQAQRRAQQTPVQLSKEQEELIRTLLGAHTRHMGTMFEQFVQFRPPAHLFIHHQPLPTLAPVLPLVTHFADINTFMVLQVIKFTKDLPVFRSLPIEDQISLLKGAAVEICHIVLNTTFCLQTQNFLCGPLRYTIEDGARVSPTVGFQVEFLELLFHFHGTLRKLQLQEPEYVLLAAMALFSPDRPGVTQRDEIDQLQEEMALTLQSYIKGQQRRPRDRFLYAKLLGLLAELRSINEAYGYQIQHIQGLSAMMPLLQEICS

SMILES | Potency [1] | Potency [2] | Potency [3] | Potency [4] | Potency [5] | Potency [6] | Potency [7] | outcome [8] | Potency [9] | Potency [10] | outcome [11] | outcome [12] | Potency [13] | Potency [14] | Potency [15] | Potency [16] | Potency [17] | activity change, positive = activation [18]
CCCCNC(=O)NCCCC | inactive | inactive | inactive | inactive | inactive | inactive | inactive | inactive | inactive | inactive | inactive | inactive | inactive | inactive | inactive | inactive | inactive | 
CCN1CCC[C@H]1CNC(=O)c1cc(S(N)(=O)=O)ccc1OC | inactive | inactive | inactive | inactive | inactive | inactive |  |  | inactive | inactive | inactive |  | inactive |  | inactive | inactive | inactive | 
CC(C)(C)c1ccc(O)c(O)c1 |  | inactive | inactive | inactive | 63.2 µM (active) and 24.3 µM (active) |  |  |  |  | inactive |  |  | inactive |  |  | 20.2 µM (active) and 13.8 µM (active) | inactive | 
Cc1c(NC(C)C)c(=O)n(-c2ccccc2)n1C | inactive | inactive | inactive |  | inactive | inactive | inactive | inactive | inactive | inactive | inactive | inactive | inactive | inactive | inactive | inactive | inactive | 
OCCCC1CCCCC1 | inactive | inactive | inactive |  | inactive | inactive | inactive | inactive | inactive | inactive | inactive | inactive | inactive | inactive | inactive | inactive | inactive | -0.619%
CCC(C)C1CCCCC1=O (stereo not given) | inactive | inactive | inactive |  | inactive | inactive | inactive | inactive | inactive | inactive | inactive | inactive | inactive | inactive | inactive | inactive | inactive | 3.66%
NC(=O)COCCN1CCN(C(c2ccccc2)c2ccc(Cl)cc2)CC1 (stereo not given) | inactive | inactive | inactive | inactive | inactive | inactive | inactive | inactive | inactive | inactive | inactive | inactive | inactive | inactive | inactive |  | inactive | 5.27% [at 42.5 µM]
C=C(C)CS(=O)(=O)O | inactive | inactive | inactive | inactive | inactive | inactive | inactive | inactive | inactive | inactive | inactive | inactive | inactive | inactive | inactive | inactive | inactive | 
CCN(Cc1ccncc1)C(=O)C(CO)c1ccccc1 (stereo not given) | inactive | inactive | inactive | inactive | inactive | inactive |  |  | inactive |  | inactive |  | inactive |  | inactive | inactive | inactive | 
CCO[Si](CCC1CCC2OC2C1)(OCC)OCC (stereo not given) | inactive | inactive | inactive |  | inactive | inactive | inactive | inactive | inactive | inactive | inactive | inactive | inactive | inactive | inactive | inactive | inactive | 3.88%
OC[C@]1(O)OC[C@@H](O)[C@H](O)[C@@H]1O | inactive | inactive | inactive | inactive | inactive | inactive |  |  | inactive | inactive | inactive | inactive | inactive |  | inactive | inactive | inactive | 
COc1nc(N)nc2c1ncn2[C@@H]1O[C@H](CO)[C@@H](O)[C@@H]1O | inactive | inactive | inactive |  | inactive | inactive | inactive | inactive | inactive |  |  | inactive | inactive | inactive | inactive | inactive | inactive | 4.89% [at 42.5 µM]
CCC(=O)OC(C)c1ccccc1 (stereo not given) | inactive | inactive | inactive | inactive | inactive | inactive | inactive | inactive | inactive | inactive | inactive | inactive |  | inactive | inactive | inactive | inactive | 0.422%
COC(=O)c1cc(C(=O)OC)cc(S(=O)(=O)O)c1 | inactive | inactive | inactive | inactive | inactive | inactive | inactive | inactive | inactive | inactive | inactive | inactive | inactive | inactive | inactive | inactive | inactive | 0.501%
CCOC(=O)CC(C)=O | inactive | inactive | inactive |  |  | inactive |  |  | inactive | inactive | inactive | inactive | inactive |  | inactive | inactive | inactive | 
CC(C)(O)C#CC(C)(C)O | inactive | inactive | inactive | inactive | inactive | inactive | inactive | inactive | inactive | inactive |  | inactive | inactive | inactive | inactive | inactive | inactive | 4.8%
CC(C(=O)O)c1ccc(CC2CCCC2=O)cc1 (stereo not given) | inactive | inactive | inactive | inactive | inactive | inactive |  |  | inactive | inactive | inactive |  | inactive |  | inactive | inactive | inactive | 
CCCCC/C=C\CCC=O | inactive | inactive | inactive | inactive | inactive | inactive |  |  | inactive |  | inactive | inactive | inactive |  | inactive | inactive | inactive | 

Reference: PubChem BioAssay (Tox21)
